# Test results: PubChem BioAssay (NCI)
# Compounds without any hit were thinned out: in the full panel of roughly 79,000, 15% have a hit. Values without a mark were called inactive. Calls of active or inactive are those of the source. No stated cut-off is given here; in the data, active means growth inhibition above about 70%; inactive means the rest.
# Assays:
# [1] = NCI Yeast Anticancer Drug Screen. Data for the rad50 strain (AID 155);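 further: 0% = growth of vehicle-only cultures of the same strain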; details: S. cerevisiae rad50 strain growth inhibition, active compounds read high
# Procedure, shortened: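 Compounds were tested on a yeast strain with an engineered DNA damage repair alteration; the reported value is growth inhibition normalised to vehicle treatment.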
# [2] = NCI Yeast Anticancer Drug Screen. Data for the mec2-1 strain (AID 157); details: S. cerevisiae mec2-1 strain, active compounds read high
# Procedure, shortened: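 Each compound was tested on mec2-1 yeast, a strain altered in DNA damage repair or cell cycle control. Growth inhibition is reported relative to vehicle.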
# [3] = NCI Yeast Anticancer Drug Screen. Data for the sgs1 mgt1 strain (AID 161);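 further: 0% = growth of cultures given vehicle only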; details: S. cerevisiae sgs1 mgt1 strain, active compounds read high
# Procedure, shortened: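 Inhibition of yeast growth, normalised to vehicle-treated controls, is reported for a strain bearing genetic alterations in DNA damage repair.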
# [4] = NCI Yeast Anticancer Drug Screen. Data for the cln2 rad14 strain (AID 165);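 further: 0% = growth equal to vehicle treated cultures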; details: S. cerevisiae cln2 rad14 strain, active compounds read high
# Procedure, shortened: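 Test compounds were added to cln2 rad14 yeast cultures; inhibition of growth was then determined by comparison with vehicle treatment.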
# [5] = NCI Yeast Anticancer Drug Screen. Data for the bub3 strain (AID 167); details: S. cerevisiae bub3 mutant strain, active compounds read high
# Procedure, shortened: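 Growth of a checkpoint-deficient yeast mutant is measured after compound exposure. Values represent inhibition relative to vehicle.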
# [6] = NCI Yeast Anticancer Drug Screen. Data for the mlh1 rad18 strain (AID 175); details: S. cerevisiae mlh1 rad18 strain growth inhibition, active compounds read high
# Procedure, shortened: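 Inhibition values reflect reduced growth of mutant yeast versus vehicle-treated controls following compound exposure; the mutations affect DNA damage repair.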
# [7] = at 5.0 µM (retest, dose inferred, filed as 0.5)
# [8] = at 50.0 µM (retest, dose inferred, filed as 5.0)
Structure (SMILES),"growth inhibition [1, 7] [%]","growth inhibition [1, 8]",growth inhibition ([1]; at 50.0 µM),"growth inhibition [2, 7] [%]","growth inhibition [2, 8]",growth inhibition ([2]; at 50.0 µM),"growth inhibition [3, 7] [%]","growth inhibition [3, 8]",growth inhibition ([3]; at 50.0 µM),"growth inhibition [4, 7] [%]","growth inhibition [4, 8]",growth inhibition ([4]; at 50.0 µM),"growth inhibition [5, 7] [%]","growth inhibition [5, 8]",growth inhibition ([5]; at 50.0 µM),"growth inhibition [6, 7] [%]","growth inhibition [6, 8]",growth inhibition ([6]; at 50.0 µM)
CCCCCCCCN1C(=O)c2ccccc2S1(=O)=O,-2,95% (active),22.9%,-4,96% (active),32.1%,-2,94% (active),73.8% (active),-17,95% (active),-27.6%,25,96% (active),89.2% (active),-2,95% (active),76.2% (active)
CCOc1ccc2c(c1)CCC1C2CCC2(C)CC(O)CC12 (configuration not stated),11,98% (active),97.7% (active),3,67%,97.5% (active),22,99% (active),54%,-18,82% (active),98.6% (active),-4,-3%,98.1% (active),14,99% (active),98.6% (active)
O=C1c2c(Br)c(Br)c(Br)c(Br)c2C(=O)N1c1nccs1,-1,51%,75.4% (active),-4,72% (active),70.8% (active),-10,54%,75% (active),-20,25%,45.5%,11,70% (active),69.4%,21,72% (active),72.3% (active)
Nc1n[nH]c(=O)c2cccnc12,-1,-13%,0.7%,2,-12%,-7.95%,-1,-13%,-10.2%,5,-13%,17%,1,-4%,12.9%,2,-14%,3.25%
